Compound activity deposited in PubChem by National Center for Advancing Translational Sciences (NCATS).
12-LOX inh: blocks human arachidonate 12S-lipoxygenase; hit rate 1.1% among 580,000; purified 12hLO, xylenol orange hydroperoxide absorbance; AID 1671190; P18054; Potency, µM (series often up to 108 µM), without a hit: top-dose activity change, negative = inhibition, most hits filed as inhibitors; active = well fitted inhibition curve with a large enough effect; inconclusive = small, poorly fitted or top-dose-only effect, or another doubt; inactive = no such curve, though single readings can be large or run the other way; also: potency is read from the fitted curve at half-maximal effect; % is scaled to controls: 0 for no effect and ±100 for the full control effect
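Hydroperoxide product was detected by ferrous iron/xylenol orange as the 573 to 405 nm absorbance ratio. Arachidonic acid at 40 uM (final) was turned over for 30 min at room temperature by 150 nM human 12hLO, pH 7.0 Hepes buffer, after 15 min compound preincubation.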
KCNH2 3.1 inh: KCNH2 3.1 (human) potassium channel inhibition. activity change, % (tested at about 1.8 µM). U2OS KCNH2 3.1, thallium flux FluxOr; hits give low values. hit rate 0.95% among 340,000. AID 720553;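 active = maximum activity change below -70%; inconclusive = maximum activity change from -70% to -50%; inactive = maximum activity change above -50%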;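 also: thallium influx rate constant from kinetic fluorescence after stimulation buffer; % is scaled to controls: 0 for no effect and ±100 for the full control effect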
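FluxOr-based Tl+ influx in U2OS cells transduced with KCNH2 3.1 virus; rate constants normalized to DMSO controls.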
KCNH2 WT inh: blocks the wildtype human KCNH2 potassium channel; Q12809; U2OS, BacMam KCNH2, thallium flux FluxOr; hits give low values; activity change, % at 1.84 µM; hit rate 0.37% among 340,000;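 active = maximum activity change below -70%; inconclusive = maximum activity change between -70% and -50%; inactive = maximum activity change above -50%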; also: % is scaled to controls: 0 for no effect and ±100 for the full control effect
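U2OS cells were transduced with wild-type KCNH2 virus (2.03 x 10^8 / mL) for 4 h at room temperature, then cultured overnight at 37 C. Thallium flux was read with FluxOr dye. Rate constants were normalized to DMSO controls.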
LDHA inh: inhibitors of human lactate dehydrogenase A. P00338. purified LDHA, NADH/diaphorase-resazurin fluorescence; hits give low values. activity change, % (values are at about 110 or 230 µM). hit rate 0.15% among 480,000. AID 1347041; in the data active = activity change below about -30%; inconclusive = mostly about -25% to -30%;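 also: plate controls were DMSO wells for no effect and wells without enzyme for full effect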
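Human LDH5 (2 nM) was incubated with 0.06 mM NADH and 0.2 mM pyruvate for 5 min at room temperature in Tris pH 7.4. Remaining NADH was coupled through diaphorase/resazurin, and resorufin fluorescence was read at 0 and 20 min.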
ClpP mod: qHTS Assay for Activators of ClpP; ATP-dependent Clp protease proteolytic subunit (Bacillus subtilis (strain 168)), P80244; purified B. subtilis ClpP, FRET peptide cleavage, 20 min; Potency, µM (series often up to 57.5 µM), without a hit: at the top dose activity change, negative = active; hit rate 1.9% among 340,000; active = well fitted falling curve with a large enough effect; inconclusive = small, poorly fitted or top-dose-only effect; inactive = no such curve, though single readings can be large or run the other way; also: potency is read from the fitted curve at half-maximal effect; the source files actives as falling curves though it sought activators and does not explain the sign; nearly all actives have a fitted effect of over 65% in size
Target sequence (P80244 whole entry, looked up): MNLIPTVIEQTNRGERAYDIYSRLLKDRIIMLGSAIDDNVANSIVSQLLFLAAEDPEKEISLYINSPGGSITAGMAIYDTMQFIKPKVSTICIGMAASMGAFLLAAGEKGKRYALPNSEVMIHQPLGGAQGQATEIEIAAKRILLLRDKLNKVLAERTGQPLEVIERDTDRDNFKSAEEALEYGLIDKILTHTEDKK
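ClpP 10 microg/mL final, pH 8 Tris/KCl buffer with BSA, glycerol, Tween-20; compound pinned in; FRET-FV substrate; RT 20 min; Ex320/Em430; ΔFRET vs ADEP 5.8 microM, DMSO, no enzyme.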
BCR signal inh: blocks chronic active B-cell receptor signaling; ABC-DLBCL IkBa-CBG/CBR reporter, luminescence ratio, 4 h; Potency, µM (highest dose often 46.1 µM), without a hit: top-dose activity change, negative = inhibition, most hits filed as inhibitors; hit rate 0.05% among 340,000; AID 493014; active = well fitted inhibition curve with a large enough effect in the signal ratio, with a control signal flat, not every such curve was filed as active; inconclusive = small, poorly fitted or top-dose-only effect, or effect the other way, or a change in a side signal; the % refers to the signal ratio;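 also: potency is read from the fitted curve at half-maximal effect; plate controls were basal doxycycline-induced cells for no effect and cells given 10 µM MG132 for full effect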
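TMD8 ABC-DLBCL cells carrying doxycycline-inducible green luciferase fused to IkappaBalpha plus unfused red luciferase were exposed to compounds (up to 46 uM) for 4 hrs at 37C. Activity came from the overlap-corrected green/red luminescence ratio.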
Numbers without * were called inactive; ? = inconclusive; · = no result shown; [ ] = remark or other dose. An excerpt weighted towards active compounds, which were near 3% of everything screened.

SMILES	12-LOX inh	KCNH2 3.1 inh	KCNH2 WT inh	LDHA inh	ClpP mod	BCR signal inh
COc1ccc(-c2nc(CSCC(=O)NCc3ccccc3Cl)c(C)o2)cc1OC	-4.4%	·	·	-8.1	20µM*	·
CCCCn1nnnc1CSc1nnc(-c2ccccc2)n1-c1ccccc1	8.8%	·	·	-31.1*	·	·
CC(=O)OC/C=C/c1ccccc1	5.1%[176 µM]	·	·	·	·	·
COCCn1cnnc1SC(C)c1ccc(F)cc1 (stereo not drawn)	?	·	·	2.6	·	·
CNc1c(NC(=O)Nc2cccc(Cl)c2)c(=O)oc2ccccc12	?	·	·	-0.3	·	·
CC(C)(C)c1ccc(OCC(=O)Nc2ccc(-c3nc4cccnc4o3)cc2)cc1	36.7%	-17.4	4.3	-5.2	12.6µM*	·
CSc1ccccc1C(=O)Nc1c(C)cc(C)cc1C	-10.2%	·	·	-31.8*	·	·
CCOc1ccc(-n2nc(CO)c(C(=O)NCC(C)O)n2)cc1 (stereo not drawn)	-5.1%	·	·	-0.3	14.1µM*	·
CCOC(=O)N1CCc2cc(OC)c(OC)c3c2c1cc1cc(OC)c(OC)cc13	?	-1.2	4.7	10.6	28.2µM*	·
Cc1ccc(/C=C/C(=O)O)cc1S(=O)(=O)NCCCO	181.4%	-1.9	-8.2	-7.9	-1.7%	6.8%
CCc1ccc(Nc2cc(C(=O)NCCCN3CCOCC3)c3ccccc3n2)cc1	?	-74.4*	19.9	-0.7	2.5%	?
CCN1CCN(C(=O)Nc2cccc3ccccc23)CC1	0.0%	-0.7	7.9	19.2	11.2µM*	-18.8%
COc1ccc(CC(=O)OCC(=O)Nc2ncc(Cl)c(C)c2Cl)cc1	11.2µM*	28.3	-7.0	11.1	-5.7%	3.7%
CCN1CCN(CCOCCOc2ccccc2-c2ccccc2)CC1	·	·	·	·	·	-0.8%
COc1ccccc1CC(=O)Nc1ccc2nc(N3CCC(C)CC3)cc(C)c2c1	-21.4%	·	·	-1.7	4.3%	·
CCCCn1nc(C(=O)Nc2cc(C(F)(F)F)ccc2N2CCOCC2)c2ccccc2c1=O	9.4%	·	·	15.4	·	·
N#Cc1nc(-c2ccccc2)oc1NCCCn1ccnc1	-35.2%	-8.0	3.7	1.0	3.9%	3.4%
OCC1(Cc2ccccc2)CCN(Cc2ccc(-c3ccco3)cc2)CC1	-18.1%	-85.1*	-11.2	-0.8	?	-2.2%
COc1cccc(COc2ccc3c(C)c(Cc4ccccc4)c(=O)oc3c2)c1	-1.7%	-6.0	0.3	-2.2	12.6µM*	·
CCN(CC)c1ccc(/C=N/NC(=O)c2cc3ccccc3[nH]2)cc1	10.2%	7.5	8.2	-0.2	4.1%	?
Oc1cc2ccccc2cc1-c1n[nH]c(=S)n1Cc1ccco1	39.8µM*	14.9	-28.0	1.8	4.8%	8.3%
O=C(c1ccco1)N1CCN(CCCCOc2ccc(F)cc2)CC1	31.6µM*	-31.8	43.3	-1.7	-8.2%	-3.3%
FC(F)Sc1ccc(NC(=S)N(Cc2ccccc2)Cc2ccccc2)cc1	?	·	·	8.9	·	·
CCN(CC)S(=O)(=O)c1ccc2nc(CCl)[nH]c2c1	10.7%	-6.7	18.0	-6.3	14.1µM*	1.2%
CCN1CCN(c2nnc(-c3ccccc3)c3ccccc23)CC1	0.0%	-5.7	·	-4.3	2.6%	-1.0%
SMILES	12-LOX inh	KCNH2 3.1 inh	KCNH2 WT inh	LDHA inh	ClpP mod	BCR signal inh
CC(C)(C)N1C(=O)[C@H]2[C@@H](c3ccc(Br)cc3)N3C(=O)N(c4cccc(F)c4)C(=O)[C@@]3(Cc3ccccc3)[C@H]2C1=O	-0.5%	-0.5	-0.9	-2.7	-0.6%	-1.6%
N#Cc1ccc(CN2CCc3nc(N4CCc5ccccc5C4)[nH]c(=O)c3CC2)cc1	7.7%	·	·	·	·	·
O=[N+]([O-])c1cccc2nc(-c3ccccc3)c(-c3ccccc3)nc12	0.8%	-108.3*	-132.2*	2.0	0.9%	4.6%
Cc1ccc(S(=O)(=O)Nc2cc(C(F)(F)F)ccc2N2CCOCC2)cc1C	?	-91.7*	-5.5	2.8	-0.3%	-1.3%
Cc1c(Cl)cccc1NC(=O)N(C)CC1CCOCC1	38.1%	·	·	·	·	·
CN(C)c1ccc(NC(=O)c2cn(-c3ccccc3)nc2-c2cccs2)cc1	?	-14.4	-14.9	-9.2	-11.7%	-14.7%
CN(C)c1ccc(C2NC(=O)c3ccccc3N2)cc1 (stereo not drawn)	48.2%	-7.7	6.5	-1.2	38.3%	11.3%
COc1ccccc1CC(=O)N1C[C@H](c2nc(-c3ccncc3)no2)[C@@H](C)C1	-3.9%	·	·	·	·	·
COC(=O)C1=C(C)N(Cc2ccc(Cl)cc2)C(=S)NC1c1ccccc1 (stereo not drawn)	39.8µM*	·	·	·	·	·
Cc1cc(NS(=O)(=O)c2ccc(NC(=S)NC(=O)c3ccc(C(C)(C)C)cc3)cc2)no1	7.08µM*	8.8	-3.1	-4.3	0.9%	0.4%
CC(C)(c1ccccc1)c1ccc(OC(=O)C2CCS(=O)(=O)C2)cc1 (stereo not drawn)	?	·	·	5.6	·	·
Cc1ccc(-c2nc(SCC(=O)NCC3CCCO3)c(-c3ccc(C)cc3)[nH]2)cc1 (stereo not drawn)	?	-6.6	-1.9	-10.3	25.1µM*	0.9%
O=S(=O)(N[C@@H]1C[C@H](Cn2cc(-c3cccnc3)nn2)[C@@H](O)[C@H]1O)c1ccccc1	20µM*	·	·	·	·	·
CCCCCOC(=O)Cc1c(O)c2ccccc2n(C)c1=O	0.0%	-15.5	5.0	1.0	28.2µM*	?
NS(=O)(=O)c1ccc(CCNC(=O)C2CCCN(S(=O)(=O)c3cccnc3)C2)cc1 (stereo not drawn)	187.1%	1.7	-8.2	1.6	0.3%	6.8%
CC1(C)CC(=O)C2=C(C1)N=C1SCCC(=O)N1C2c1ccccc1 (stereo not drawn)	7.1%	-70.9*	-11.9	-8.7	1.9%	1.8%
COc1cccc(CC(=O)N2CCC3(CC2)N(C)C(=O)CS3(=O)=O)c1	39.5%	·	·	·	·	·
CCOC(=O)c1c(N)sc(N)c1C(=O)OCC	50.1µM*	-10.0	0.1	25.6	1.6%	-0.3%
COc1ccc(-c2nc(CSCC(=O)NCc3ccc4c(c3)OCO4)c(C)o2)cc1OC	?	1.6	-3.5	-0.9	-15.3%	2.5%
Cc1cc(NS(=O)(=O)c2ccc(NC(=S)NC(=O)c3ccccc3)cc2)no1	15.8µM*	-16.8	-19.9	-9.1	-1.5%	?
O=C(CC1NC(=O)NC1=O)NCc1cccnc1Oc1ccccc1F (stereo not drawn)	-17.4%	·	·	·	·	·
